Laboratory results published in paper PMC5540273 (PLoS ONE, 2017).
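Also: kd values determined as follow-up on hits from a single-replicate KINOMEscan panel screen.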

The compounds below were run on T1, MLCK.
T1 construct: gene MYLK3
O=C(Nc1n[nH]c2nc(-c3cccs3)c(Br)cc12)C1CC1 [SB-735297] gave a Kd of 180 nM. O=C(Nc1n[nH]c2nc(-c3cccs3)c(Br)cc12)C1CCCC1 [SB-743341] was tested, and the Kd was 290 nM. CS(=O)(=O)CCNCc1nc(-c2ccc3ncnc(Nc4ccc(OCc5ccccc5)c(Cl)c4)c3c2)cs1.Cl [GW582764] was tested, and the Kd was greater than 10000 nM.

Each compound was assayed on MYLK2.
In the case of O=C(Nc1n[nH]c2cc(-c3ccsc3)ccc12)C1CC1 [SB-732932], the Kd is reported as 41 nM. With O=C(Nc1n[nH]c2nc(-c3cccs3)c(Br)cc12)C1CC1 [SB-735297] the Kd was 8.4 nM. For O=C(Nc1n[nH]c2nc(-c3ccco3)c(Br)cc12)C1CCN(Cc2ccccc2)C1.O=C(O)[C@H](O)[C@@H](O)C(=O)O (centres unmarked) [SB-742034], the Kd was 460 nM. In the case of Nc1cccc(-c2ccc3c(N)n[nH]c3c2)n1 [GSK2192730], the Kd is reported as 180 nM. O=C(Nc1n[nH]c2nc(-c3cccs3)c(Br)cc12)C1CCCC1 [SB-743341] gave a Kd of 26 nM.
